# Laboratory results taken from paper PMC7862700, “An all-to-all approach to the identification of sequence-specific readers for epigenetic DNA modifications on cytosine”.
# Tests used:
# Experiment in all cases: DAPPL (digital affinity profiling via proximity ligation, sequencing); 10 mM Tris-HCl pH 7.5, 50 mM NaCl, 1 mM DTT, 4% glycerol, room temperature, 30 min; GST-TFs on glutathione beads, 16-mer random dsDNA library, 0.1% formaldehyde crosslink after washing; high values mean tight binding
# Conditions in all cases: protein: recombinant; tags: N-terminal GST; dsDNA, one strand shown
# FLI1 = molecular target: T1, FLI1 (Homo sapiens, UniProt Q01543 1-452)
# T1 sequence: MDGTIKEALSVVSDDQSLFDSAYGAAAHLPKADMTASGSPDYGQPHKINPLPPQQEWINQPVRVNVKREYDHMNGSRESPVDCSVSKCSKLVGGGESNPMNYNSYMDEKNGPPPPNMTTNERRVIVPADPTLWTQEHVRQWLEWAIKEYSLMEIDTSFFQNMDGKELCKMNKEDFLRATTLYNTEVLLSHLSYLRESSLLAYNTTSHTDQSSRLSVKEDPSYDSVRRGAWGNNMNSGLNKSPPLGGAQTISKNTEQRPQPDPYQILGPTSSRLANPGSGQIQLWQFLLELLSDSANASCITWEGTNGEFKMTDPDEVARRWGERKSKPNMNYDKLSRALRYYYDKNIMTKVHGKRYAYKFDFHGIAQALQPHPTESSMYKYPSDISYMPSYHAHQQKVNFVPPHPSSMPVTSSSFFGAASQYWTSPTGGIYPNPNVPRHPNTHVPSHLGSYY
# Summary of the method: (§1)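 Human transcription factors fused to GST were expressed in yeast, captured on glutathione beads, given DNA barcodes and pooled with a GST-only negative control. Pools were incubated with 200 nmole of a 16-mer random double-stranded DNA library in Tris/NaCl/DTT/glycerol buffer at room temperature for 30 min. They were then washed, crosslinked with 0.1% formaldehyde, proximity-ligated (BsaI/T4 ligase, 1 h, 37 °C), PCR-amplified and sequenced on an Illumina NextSeq500. Binding signal is each 6-mer's read frequency for a factor divided by its frequency for the GST control.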
# ELK1 = molecular target: T2, ELK1 (Homo sapiens, UniProt P19419 1-428)
# T2 sequence: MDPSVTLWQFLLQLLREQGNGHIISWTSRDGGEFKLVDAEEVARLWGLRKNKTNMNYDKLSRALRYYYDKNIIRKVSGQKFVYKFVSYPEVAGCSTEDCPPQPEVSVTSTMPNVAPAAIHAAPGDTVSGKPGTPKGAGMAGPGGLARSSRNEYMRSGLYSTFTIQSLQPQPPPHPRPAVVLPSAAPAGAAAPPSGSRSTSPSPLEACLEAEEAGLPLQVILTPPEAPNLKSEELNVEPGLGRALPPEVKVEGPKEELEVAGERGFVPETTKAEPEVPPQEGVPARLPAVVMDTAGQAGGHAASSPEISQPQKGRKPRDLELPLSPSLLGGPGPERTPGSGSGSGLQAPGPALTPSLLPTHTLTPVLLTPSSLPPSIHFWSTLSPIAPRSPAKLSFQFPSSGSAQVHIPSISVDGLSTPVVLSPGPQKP
# Summary of the method: as §1
# GABPA = molecular target: T3, GABPA (Homo sapiens, UniProt Q06546 1-454)
# T3 sequence: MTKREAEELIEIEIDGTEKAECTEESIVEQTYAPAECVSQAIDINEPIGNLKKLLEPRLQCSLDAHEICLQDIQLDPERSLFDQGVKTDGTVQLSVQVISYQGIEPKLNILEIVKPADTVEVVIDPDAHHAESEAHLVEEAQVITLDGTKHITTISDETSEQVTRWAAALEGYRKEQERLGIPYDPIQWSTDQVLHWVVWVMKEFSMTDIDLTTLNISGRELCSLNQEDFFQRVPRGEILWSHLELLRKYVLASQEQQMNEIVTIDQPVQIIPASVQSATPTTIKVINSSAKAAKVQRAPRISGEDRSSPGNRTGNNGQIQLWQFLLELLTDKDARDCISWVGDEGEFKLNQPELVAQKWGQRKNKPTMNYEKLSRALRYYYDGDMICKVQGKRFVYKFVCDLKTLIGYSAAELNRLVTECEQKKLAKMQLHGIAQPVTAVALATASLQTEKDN
# Summary of the method: as §1
# ERG = molecular target: T4, ERG (Homo sapiens, UniProt P11308 1-479)
# T4 sequence: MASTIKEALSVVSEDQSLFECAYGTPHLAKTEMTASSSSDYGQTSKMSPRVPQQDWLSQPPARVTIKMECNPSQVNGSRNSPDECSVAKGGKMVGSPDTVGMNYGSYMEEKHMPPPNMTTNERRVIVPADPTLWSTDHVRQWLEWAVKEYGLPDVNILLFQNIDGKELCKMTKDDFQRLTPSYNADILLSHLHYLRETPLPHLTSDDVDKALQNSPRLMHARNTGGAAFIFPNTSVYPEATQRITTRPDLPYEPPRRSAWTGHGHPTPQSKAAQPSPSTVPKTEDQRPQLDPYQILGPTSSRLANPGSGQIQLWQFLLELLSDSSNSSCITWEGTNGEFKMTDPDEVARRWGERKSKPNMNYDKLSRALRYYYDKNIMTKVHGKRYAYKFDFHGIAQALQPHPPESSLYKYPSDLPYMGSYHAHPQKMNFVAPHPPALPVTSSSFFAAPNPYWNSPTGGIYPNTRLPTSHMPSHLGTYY
# Summary of the method: as §1
# ELF1 = ELF1 (Homo sapiens, UniProt P32519 1-619)
# Sequence of ELF1 (P32519 whole entry): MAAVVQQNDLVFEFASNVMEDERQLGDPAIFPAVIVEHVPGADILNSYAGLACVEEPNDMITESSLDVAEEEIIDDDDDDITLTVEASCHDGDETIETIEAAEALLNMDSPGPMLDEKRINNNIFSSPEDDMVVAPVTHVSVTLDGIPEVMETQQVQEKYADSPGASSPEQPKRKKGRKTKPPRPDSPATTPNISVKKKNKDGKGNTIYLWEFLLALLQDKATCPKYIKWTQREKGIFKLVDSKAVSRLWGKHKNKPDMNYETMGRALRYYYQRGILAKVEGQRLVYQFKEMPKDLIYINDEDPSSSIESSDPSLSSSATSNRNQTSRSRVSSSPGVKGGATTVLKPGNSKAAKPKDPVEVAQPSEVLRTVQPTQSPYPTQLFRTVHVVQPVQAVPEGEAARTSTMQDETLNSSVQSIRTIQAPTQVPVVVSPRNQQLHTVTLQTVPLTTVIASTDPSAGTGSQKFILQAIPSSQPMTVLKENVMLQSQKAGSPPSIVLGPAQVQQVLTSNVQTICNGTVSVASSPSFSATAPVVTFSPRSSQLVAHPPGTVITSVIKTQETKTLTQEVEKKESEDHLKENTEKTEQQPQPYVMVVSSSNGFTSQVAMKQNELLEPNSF
# Summary of the method: as §1
# EHF = molecular target: T5, EHF (Homo sapiens, UniProt Q9NZC4 1-300)
# T5 sequence: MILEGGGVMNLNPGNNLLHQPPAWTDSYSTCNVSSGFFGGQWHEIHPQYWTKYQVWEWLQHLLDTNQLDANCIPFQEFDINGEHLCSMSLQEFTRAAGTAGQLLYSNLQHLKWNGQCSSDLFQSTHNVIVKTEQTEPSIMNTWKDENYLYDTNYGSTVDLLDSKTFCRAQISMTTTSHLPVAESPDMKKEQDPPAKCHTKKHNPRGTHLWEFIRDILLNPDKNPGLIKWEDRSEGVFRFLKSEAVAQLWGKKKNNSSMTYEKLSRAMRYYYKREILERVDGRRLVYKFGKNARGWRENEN
# Summary of the method: as §1
# SPIB = SPIB (Homo sapiens, UniProt Q01892 1-262)
# Sequence of SPIB (Q01892 whole entry): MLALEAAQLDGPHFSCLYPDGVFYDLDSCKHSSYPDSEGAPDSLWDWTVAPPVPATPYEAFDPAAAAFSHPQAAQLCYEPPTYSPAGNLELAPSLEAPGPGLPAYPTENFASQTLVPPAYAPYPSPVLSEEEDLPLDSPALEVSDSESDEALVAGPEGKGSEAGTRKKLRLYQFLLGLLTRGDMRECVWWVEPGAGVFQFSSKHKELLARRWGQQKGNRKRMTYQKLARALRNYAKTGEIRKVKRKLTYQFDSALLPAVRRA
# Summary of the method: as §1
# ELK3 = molecular target: T6, ELK3 (Homo sapiens, UniProt P41970 1-407)
# T6 sequence: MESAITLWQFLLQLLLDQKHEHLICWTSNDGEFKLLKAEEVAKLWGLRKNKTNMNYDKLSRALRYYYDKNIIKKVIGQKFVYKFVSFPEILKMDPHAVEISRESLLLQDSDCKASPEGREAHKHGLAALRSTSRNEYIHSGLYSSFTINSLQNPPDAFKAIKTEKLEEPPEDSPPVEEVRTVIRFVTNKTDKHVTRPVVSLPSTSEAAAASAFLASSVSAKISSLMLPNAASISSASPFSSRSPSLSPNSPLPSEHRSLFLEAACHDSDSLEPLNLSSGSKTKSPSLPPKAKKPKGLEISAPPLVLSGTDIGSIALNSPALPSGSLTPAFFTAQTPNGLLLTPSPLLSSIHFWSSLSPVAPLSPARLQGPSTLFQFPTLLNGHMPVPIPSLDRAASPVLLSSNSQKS
# Summary of the method: as §1
sequence,measurement,setting,value
TTGACG,binding signal,FLI1,"1.19 fold enrichment (6-mer frequency, TF over GST control)"
same,binding signal,ELK1,"1.16 fold enrichment (6-mer frequency, TF over GST control)"
same,binding signal,GABPA,"1.08 fold enrichment (6-mer frequency, TF over GST control)"
same,binding signal,ERG,"1.06 fold enrichment (6-mer frequency, TF over GST control)"
same,binding signal,ELF1,"1.1 fold enrichment (6-mer frequency, TF over GST control)"
same,binding signal,EHF,"1.2 fold enrichment (6-mer frequency, TF over GST control)"
same,binding signal,SPIB,"1.11 fold enrichment (6-mer frequency, TF over GST control)"
same,binding signal,ELK3,"1.08 fold enrichment (6-mer frequency, TF over GST control)"
